CR mimetic SO = reduction of superoxide in aged yeast, primary screen, HTS; S. cerevisiae aged cells, superoxide DHE fluorescence; active compounds read low; superoxide response (% of plate mean), % at 10 µM; 0.18% of 330,000 active; AID 2690, 2010;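 active = superoxide response under a set limit, about three screen SD below normal, cut at about 65% in these data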;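 note: yeast aged for seven days with compound at 30 °C before DHE staining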
V-ATPase pH = regulators of yeast V-ATPase proton pumping, primary screen, pHLuorin cytosolic pH fluorescence | response, % at 10 µM | S. cerevisiae | AID 504577, 2011 | 0.37% of 350,000 active; in the data active = response mostly above about 7.3%, no sharp cut-off; inactive = mostly below about 5.4%; note: actives read high
Fh CTSL1 inh = Fasciola hepatica cathepsin L1 inhibitors, primary screen, counter-screen for PFM18AAP inhibitor project, biochemical, QFRET, fluorogenic peptide substrate; recombinant F. hepatica cathepsin L1, Z-Leu-Arg-MCA fluorescence; inhibition, % at 5.96 µM; 0.49% of 300,000 active; AID 1906, 2009;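 active = inhibition above the mean of all tested compounds plus 3 SD, set per screening campaign, cut at about 17% in these data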
iPSC survival up = enhancers of single-cell hiPSC survival, primary screen, ATPlite luminescence | survival enhancement, % at 20 µM | 100% = ROCK inhibitor wells, 0% = DMSO | AID 602274, 2012 | 0.044% of 360,000 active; in the data active = survival enhancement above about 18%;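 note: cells exposed to compounds for 16 hours before the ATP read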
Numbers stand for hits; 0 = inactive; - = no result shown. An excerpt weighted towards active compounds, which were near 1% of everything screened.

SMILES | CR mimetic SO | V-ATPase pH | Fh CTSL1 inh | iPSC survival up
O=C(CCl)N1N=C(c2ccco2)CC1c1cccs1 (stereo not given) | 0 | 0 | 26.3 | 0
O=C(N/N=C/C=C/c1ccccc1)c1cccc(Br)c1 | 0 | 0 | 17.7 | 0
COc1ccc2c(c1)OC13CCCCC1C2C(C(=O)c1ccccc1)C(=O)N3 (stereo not given) | 0 | 20.1 | 0 | 0
Cc1cccc(C)c1NC(=O)CN(C)C(=O)c1ccc2c(=O)n3c(nc2c1)CCC3 | 65.4 | 0 | - | 0
CSCCC(NS(=O)(=O)c1ccc2c(c1)oc(=O)n2C)C(=O)NC1CCC(C)CC1 (stereo not given) | 0 | 0 | 0 | 0
Cc1ccc(CNC(=O)c2cc3c(=O)n4ccccc4nc3n(Cc3ccco3)c2=N)cc1 | 0 | 0 | 0 | 0
CCOCCCNC(=O)/C(C#N)=C/c1ccc([N+](=O)[O-])o1 | 0 | 0 | 0 | 28.7
COc1ccccc1C(CNC(=O)C1CC(=O)N(Cc2ccccc2)C1)N1CCCC1 (stereo not given) | 0 | 0 | - | 0
CC1(C(=O)NS(=O)(=O)C2CC2)CCCN(C(=O)c2ccc(F)cc2Cl)C1 (stereo not given) | - | - | - | 0
Cc1cc(C)n(-c2nnc(NCc3ccc(Cl)cc3)nn2)n1 | 0 | 0 | 0 | 0
Cc1cc(=O)n(CC(=O)O)c2ccccc12 | 0 | 0 | 0 | 0
Nc1ccc(N2CCOCC2)c2nonc12 | 0 | 0 | 32 | 0
NS(=O)(=O)c1ccc(NC2=CC(=O)C(=O)c3ccccc32)cc1 | 0 | 0 | 16.8 | 0
COc1cnc(-c2ccccc2)nc1Oc1ccc(Cl)cc1C | 0 | 0 | 18.6 | 0
CCCOC(=O)Oc1ccc2c(=O)c(Oc3cc(C)cc(C)c3)coc2c1 | 0 | 0 | 0 | 25.3
O=C(NN1C(=O)/C(=C/c2ccc(O)cc2)SC1=S)c1ccccc1O | 0 | 0 | 0 | 0
Cc1cc(C)cc(Oc2coc3cc(O)ccc3c2=O)c1 | 0 | 0 | 17.3 | 0
Nc1ccc2nc3c(=O)n(CCc4ccccc4)c(=O)[nH]c3nc2c1 | 0 | 51.3 | 0 | 0
O=C(COC(=O)CSc1ccc([N+](=O)[O-])cc1)NCc1ccco1 | 0 | 0 | 0 | 0
COc1ccc(CNC(=O)C[C@H]2C[C@H](C(=O)N3CCCCC3)[C@@]3(C)c4[nH]c5ccc(Cl)cc5c4CCN3C2=O)cc1OC | 0 | 0 | - | 0
NC(=NC(=O)c1cccc(C(F)(F)F)c1)c1ccc(C(F)(F)F)cn1 | 0 | 0 | 0 | 0
CC(=O)Oc1oc(-c2ccccc2)nc1C=Nc1ccccc1 | 0 | 0 | 26.2 | 0
O=C(O)CCn1nc(-c2ccc(F)cc2)cc(Cc2ccccc2)c1=O | 0 | 0 | 0 | 0
COCCN(C(=O)CSc1nnc(-c2ccc(F)cc2)n1N)c1c(N)n(CC(C)C)c(=O)[nH]c1=O | - | - | - | 0
c1coc(-c2nnc(-c3cccs3)o2)c1 | 0 | 0 | 0 | 0
SMILES | CR mimetic SO | V-ATPase pH | Fh CTSL1 inh | iPSC survival up
CCc1cc(C(=O)OC)c(NC(=O)CN2CCN(C(=O)c3ccco3)CC2)s1 | 0 | 0 | 0 | 0
CC1=NN(c2ccccc2)C(=O)C1N=Nc1ccc(C)cc1 (stereo not given) | 0 | - | 0 | -
Cc1nn(C2CCS(=O)(=O)C2)c(C)c1CN(C)C(=O)c1ccc(Cl)cc1 (stereo not given) | 0 | 0 | - | 0
COc1ccc(-c2nnc(SCC(=O)N3CCOCC3)o2)cc1OC | 0 | 0 | 0 | 0
Nc1ccccc1-c1nnc2n1CCCCC2 | 0 | 0 | 0 | 0
Cn1c(Cn2nnc3ccccc32)nnc1SCC(=O)N1c2ccccc2Sc2ccccc21 | 0 | 0 | 17 | 0
O=C(NN1C(=O)/C(=C/c2ccc(O)cc2)SC1=S)c1cccc(O)c1 | 0 | 0 | 19.8 | 0
COc1cnc(-c2ccccn2)nc1Oc1ccccc1 | 0 | 0 | 0 | 0
O=S(=O)(c1cccc2ccccc12)N1CCCCC1 | - | 0 | - | 0
CCN(CC)S(=O)(=O)c1cc(OC)c(C)cc1C | 0 | 0 | 0 | 0
CCN(CC(O)Cn1c2ccccc2c2ccccc21)S(=O)(=O)c1ccc(F)cc1 (stereo not given) | 0 | 0 | 0 | 0
O=C(O)c1ccc(NC2=C/C(=N/S(=O)(=O)c3cccs3)c3ccccc3C2=O)cc1 | - | 0 | - | 0
O=C1N(c2ccccc2)CCN1c1ccccc1 | 0 | 0 | 0 | 0
CCOc1ccc(C(=O)Nc2cnn(Cc3ccc(Cl)c(Cl)c3)c2)cc1 | 0 | 40 | 0 | 0
CC(C)C(NS(=O)(=O)c1ccc2c(c1)oc(=O)n2C)C(=O)N1CCN(Cc2ccccc2)CC1 (stereo not given) | 0 | 0 | 47 | 0
Cc1ccc(NC(=O)CNCC(c2ccccc2)N(C)C)cc1F (stereo not given) | 0 | 0 | 0 | 0
CCCOC(=O)C1NC(=O)N2C(C(=O)OCCC)C(C)(C)S[C@H]12 (stereo not given in full) | 0 | 0 | 0 | 22.8
